About 5,800 (36%) of roughly 16,000 compounds were called active. Roughly 23% stayed inconclusive and do not appear here. Calls come from the whole dose curve; as a rule, active = well fitted curve in the direction sought with a large enough effect; inconclusive = small, poorly fitted or top-dose-only effect, or effect the other way; inactive = no such curve, though single readings can be large or run the other way. The list shows a part of the results.
Target: Cytochrome P450 2C19 (Homo sapiens) (UniProt P33261)
Sequence (P33261 whole entry, looked up): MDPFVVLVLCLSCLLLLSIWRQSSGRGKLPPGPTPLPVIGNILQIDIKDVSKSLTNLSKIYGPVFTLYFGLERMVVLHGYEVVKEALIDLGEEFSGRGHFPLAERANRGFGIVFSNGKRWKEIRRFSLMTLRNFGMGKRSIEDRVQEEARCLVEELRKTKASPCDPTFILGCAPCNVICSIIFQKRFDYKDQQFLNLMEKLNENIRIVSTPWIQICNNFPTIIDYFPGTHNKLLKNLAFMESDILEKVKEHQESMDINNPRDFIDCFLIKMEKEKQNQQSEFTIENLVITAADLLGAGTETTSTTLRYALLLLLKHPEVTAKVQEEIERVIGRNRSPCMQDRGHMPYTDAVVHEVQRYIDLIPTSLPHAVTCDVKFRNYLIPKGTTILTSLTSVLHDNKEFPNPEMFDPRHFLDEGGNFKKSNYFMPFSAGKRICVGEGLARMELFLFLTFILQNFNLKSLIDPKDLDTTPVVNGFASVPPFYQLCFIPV
Assay: Cytochrome panel assay with activity outcomes
Conditions: recombinant CYP, pro-luciferin dealkylation, luminescence, p450-cyp2c19; series mostly up to 57.1 µM; activity, negative = inhibition: at the top concentration
% is set by controls: 0 for no effect and ±100 for the full control effect.

Compound	AC50	activity, negative = inhibition
CCOC(=O)CSc1nc2ccccc2c(=O)n1CC1CCC(C(=O)NCc2ccco2)CC1 (centres undefined)	7.08 µM (active)	–
FC(F)(F)c1ccccc1-c1cc(NCCN2CCOCC2)ncn1	–	15.6% (inactive)
CCc1cc2cc(C)c(C)cc2nc1SCC(=O)NNC(=O)c1ccco1	–	1.63% (inactive)
Clc1ccc(Cn2c(-c3cccnc3Cl)nc3ccccc32)c(Cl)c1	0.891 µM (active)	–
Cc1ccc(N2C(=O)c3n[nH]c(C)c3C2c2ccccn2)cc1 (centres undefined)	–	-25.1% (inactive)
O=c1[nH]ccc2c(O)cccc12	–	11.1% (inactive)
Cc1cc(C)c[n+](CC(=O)c2cc3ccccc3oc2=O)c1	–	4.16% (inactive)
CCOc1cc(/C=C2/SC(=O)N(CC(=O)N3CCc4ccccc4C3)C2=O)ccc1OCC(=O)O	–	2.89% (inactive)
CO[C@H]1COC(=O)C/C=C\[C@@H](C)COC(=O)[C@@H](C)NC(=O)C/C=C\[C@@H]1C	–	16.7% [at 11.4 µM] (inactive)
COc1ccc(C(=O)N2CCC3(CC2)CN(c2ccncc2)C3)cc1	–	12.9% (inactive)
O=C(c1csnn1)N1CCC2(CCCN(Cc3ccccc3)C2)CC1	–	2.09% (inactive)
O=C(Nc1ccc([N+](=O)[O-])cc1Cl)c1cc(Cl)ccc1O	–	-30.4% (inactive)
c1c[nH]c(CN2CCOCC2)n1	–	-4.4% [at 11.4 µM] (inactive)
COc1ccc(NC(=O)N2CC[C@@]3(CCCN(C(C)=O)C3)C2)cc1	–	-14.5% (inactive)
C=CCn1c(SCC)nc2sc3c(c2c1=O)CCc1ccccc1-3	8.91 µM (active)	–
c1cn(-c2ncnc3ccc(-c4ccoc4)cc23)cn1	10 µM (active)	–
C[N+](C)(C)CCCCCNCC12CC3CC(CC(C3)C1)C2	–	-35% (inactive)
COc1cccc(N2CCN(C(=O)Nc3ccc4c(c3)NC(=O)CO4)CC2)c1	–	-26.8% (inactive)
O=C(N/N=C/c1ccc(Cl)cc1Cl)Nc1ccccc1	2.82 µM (active)	–
Cc1noc(C)c1-c1cncnc1NC1CC1	–	-20.9% (inactive)
Clc1ccccc1CSc1nnc(/C=C/c2ccccc2)o1	6.31 µM (active)	–
O=C(CCCn1c(=S)[nH]c2ccc(Br)cc2c1=O)N1CCN(c2ccccn2)CC1	2.51 µM (active)	–
Cc1nc2ccccn2c1C(=O)CSc1ccccc1Cl	2.82 µM (active)	–
O=C(Cn1cc(C(=O)c2ccco2)c2ccccc21)NCc1ccco1	2.24 µM (active)	–
CCCCC/C=C\C[C@H](O)/C=C\c1cccc(C[C@H](O)CCCCO)n1	–	-29.6% (inactive)
Cc1ccc(C)c(NC(=O)Cn2c([N+](=O)[O-])cnc2C)c1	–	-43.3% (inactive)

Compound	AC50	activity, negative = inhibition
Cc1ccsc1/C=C1/SC(=O)N(CC(=O)N2CCOCC2)C1=O	–	-27.3% (inactive)
COc1ccc(CNc2ncnc3ccc(-c4ccc(N(C)C)cc4)cc23)c(OC)c1	3.98 µM (active)	–
Cc1ccc(N2CCN(CCC(=O)O)CC2)cc1	–	10.7% [at 11.4 µM] (inactive)
COC(=O)c1[nH]c2ccc(Br)cc2c1NC(=O)CN1CCN(C2CCCCC2)CC1	15.8 µM (active)	–
CCOC(=O)C1CCCN(C(=O)c2cc3nc(-c4ccc5c(c4)OCO5)cc(C(F)(F)F)n3n2)C1 (centres undefined)	14.1 µM (active)	–
C[C@@H]1CC[C@H]2C(=O)O[C@H](CN=[N+]=[N-])CN2[C@@H]1c1ccc(Br)cc1	0.398 µM (active)	–
CCC(C)NS(=O)(=O)c1ccc(NC(=O)CCC2CCCCC2)cc1 (centres undefined)	–	-25% (inactive)
CCCCNc1nc(-c2ccccc2)c(C(=O)OCC)cc1C#N	17.8 µM (active)	–
Cc1ccc(-c2cnc(NC(=O)CCC(=O)N3CCCCC3)n2C)cc1	inactive	–
CC(=O)Nc1ccc(NC(=O)C/C(C)=N/NC(=O)C(=O)N2CCCC2)cc1	–	57.5% (inactive)
Brc1ccc(-c2nnc(-c3ccccc3)c(N3CCSCC3)n2)cc1	14.1 µM (active)	–
Cc1[nH]n2c(=O)c(C#N)c(-c3ccccc3)nc2c1-c1ccccc1	–	0.116% (inactive)
O=C(O)c1ccccc1-c1ccccc1C(=O)Nc1ccccc1	–	-19.3% (inactive)
C1CCN(CC[C@@H]2CCCCN2)CC1	–	0.696% [at 11.4 µM] (inactive)
COc1ncc2ncc(=O)n(CCC#N)c2n1	–	5.25% (inactive)
COc1cc(OC)c(NC(=S)Nc2cccc(C(C)=O)c2)cc1Cl	3.16 µM (active)	–
CC(=O)O[C@]12CC[N@+]3(C)CCCC[C@@H]3[C-]1Nc1ccccc12	–	34.8% [at 11.4 µM] (inactive)
C=CCSc1nc2ccccc2c(=O)n1Cc1ccco1	1 µM (active)	–
CC(Oc1ccccc1)C(=O)Nc1nc2c(s1)C(=O)CC(C)(C)C2 (centres undefined)	7.08 µM (active)	–
Cc1ccc(NC(=S)/C(=C(\[O-])c2ccc(C)c([N+](=O)[O-])c2)[n+]2ccccc2)cc1C	7.94 µM (active)	–
O=C1C=C(NCC2CCCO2)C2(CCCCC2)O1 (centres undefined)	–	-39.1% (inactive)
COC(=O)c1[nH]c2cc(OC)ccc2c1NC(=O)CCN1CCSCC1	–	-20.9% (inactive)
CCCOc1ccc(C(=O)CCNc2ccc(C)c(Cl)c2)cc1	0.398 µM (active)	–
CCCCN1CCC(n2c(=O)[nH]c3ccccc32)CC1	–	26.7% (inactive)
O=c1c(-c2ccc(Cl)cc2)nc2cncnc2n1Cc1ccccc1Cl	3.98 µM (active)	–
C[N+]1(C)CCC(=C(c2ccccc2)c2ccccc2)CC1	–	3.56% [at 25.6 µM] (inactive)

Compound	AC50	activity, negative = inhibition
Cc1noc(C)c1-c1ccc2ncnc(N(C)Cc3ccco3)c2c1	5.01 µM (active)	–
Cc1ccc(NC(=O)NCCCc2ccccc2)cc1	2.51 µM (active)	–
CCCCOC(=O)Nc1ccccc1C(=O)OC	14.1 µM (active)	–
O=C(Nc1c[nH]c(=O)[nH]c1=O)Oc1ccccc1	–	-12.9% [at 11.4 µM] (inactive)
COCCNc1cc(-c2c(C)noc2C)ncn1	–	-0.798% (inactive)
COCC(=O)N1CCC2(CC1)CCN(C(=O)NC(C)C)CC2	–	-30.3% (inactive)
CC(C)=CCC/C(C)=C/CO/N=C1/C[C@@H](O)[C@@H](O)[C@@H]2[C@@H]3C(=O)N(C(C)(C)C)C(=O)[C@H]3CC[C@@H]12	–	-29.1% [at 11.4 µM] (inactive)
Fc1ccc(SCCc2ccncc2)cc1	0.447 µM (active)	–
O=C(Nc1cccc2ccccc12)/C(=C/c1ccc([N+](=O)[O-])cc1)NC(=O)c1ccccc1	7.94 µM (active)	–
NC(=O)NC(=O)[C@H]1CCCC[C@@H]1C(=O)O	–	12.1% [at 11.4 µM] (inactive)
CCOC(=O)NCN1C(=O)C2C3C=CC(C3)C2C1=O (centres undefined)	28.2 µM (active)	–
Cc1cc(C)cc(-n2c(C)cc(C=C(C#N)C#N)c2C)c1	5.62 µM (active)	–
O=C(Nc1ccccc1)c1cc(-n2cnnc2)ccc1Cl	–	-17.8% (inactive)
Cn1nc(-c2ccc(N3CCOCC3)c(NS(=O)(=O)c3ccc(Cl)cc3)c2)c2ccccc2c1=O	0.708 µM (active)	–
COc1ccc(/C=N/NC(=O)c2ccccc2)cc1CN1CCN(c2ccc(F)cc2)CC1	17.8 µM (active)	–
O=C(c1cccc(F)c1)N1CCC2(CCCN(c3cccc(-c4ccccc4)c3)C2)CC1	7.94 µM (active)	–
O=C(c1cccc(F)c1)N1CCC2(CC1)CN(c1cccc(-c3ccccc3)c1)C2	–	1.93% (inactive)
Oc1ccc2ccccc2c1Cc1c(O)ccc2ccccc12	0.316 µM (active)	–
Cc1cc(C)n(-c2nc(NCC(C)O)c3c4c(sc3n2)COC(C)(C)C4)n1 (centres undefined)	–	-19.4% (inactive)
CNC(=S)NNC(=O)c1sccc1OCc1ccc(C)cc1	5.01 µM (active)	–
CCOc1ccc(C(=O)CN2CCN(S(=O)(=O)c3ccc(F)cc3)CC2)cc1	7.08 µM (active)	–
CCCn1nnnc1NC(=O)COc1ccc(Cl)cc1C	7.94 µM (active)	–
O=C(NCc1ccco1)c1cc(C(=O)C2CC2)c[nH]1	25.1 µM (active)	–
CC(=O)[C@@H](C)CCO[C@@]1(C)OCC[C@@H]1C	–	-8.65% [at 11.4 µM] (inactive)
O=C(c1csnn1)N1CCC2(CC1)CN(Cc1cc(C(F)(F)F)cc(C(F)(F)F)c1)C2	–	17.8% (inactive)
O=S(=O)(Nc1ccc(Cc2ccncc2)cc1)c1ccc(Br)cc1	0.0224 µM (active)	–

Compound	AC50	activity, negative = inhibition
O=S(=O)(O)c1ccc(N=Nc2ccccc2)cc1	–	6.93% [at 11.4 µM] (inactive)
COc1ccc([N+](=O)[O-])cc1NC(=S)NC(NC(=O)Cc1ccc(OC)c(OC)c1)C(Cl)(Cl)Cl (centres undefined)	0.708 µM (active)	–
CC(C)(CCc1nc2ccccc2[nH]1)C(=O)O	–	-0.413% [at 11.4 µM] (inactive)
CC(C)(C)C(=O)[C@H]1[C@H](c2ccccc2)[C@@]2(N=C(c3ccccc3)OC2=O)C2c3ccccc3C=NN21 (some centres undefined)	1.12 µM (active)	–
CCOc1cc(S(=O)(=O)N(Cc2ccccc2)Cc2ccccc2)c(OCC)cc1-n1cnnn1	11.2 µM (active)	–
COc1ccc2[nH]cc(CCNc3ccnc(-c4ccccc4C)n3)c2c1	2.51 µM (active)	–
NC(N)=N/N=C(\c1ccc(Cl)cc1)C1CC1	–	-27.1% [at 11.4 µM] (inactive)
N#Cc1cc2[nH]c(=O)c(=O)[nH]c2cc1[N+](=O)[O-]	–	-9.46% (inactive)
COc1ccc(OC)c(C2C3=C(COC3=O)Nc3cc4c(cc32)OCO4)c1 (centres undefined)	1.12 µM (active)	–
CNc1cc(-c2ccccc2CN(C)C)ncn1	–	17.8% (inactive)
Cc1c(Br)c([N+](=O)[O-])nn1C(C)C(=O)Nc1nccs1 (centres undefined)	10 µM (active)	–
CN(C)C(=O)c1ccc(-c2nc(NC3CCNCC3)c3ccccc3n2)cc1	–	26.9% (inactive)
CCN(CC)[C@@H](C)CN1c2ccccc2Sc2ccccc21	–	-42.8% [at 25.6 µM] (inactive)
O=C(O)CCc1ccc(-c2ccc(Cl)cc2)n1CCC(=O)O	–	-23.8% (inactive)
O=C(O)C1(Nc2ccc(Cl)cc2)CCCC1	–	25.8% [at 11.4 µM] (inactive)
O=C(NCCCc1ccccc1)c1cccs1	2.51 µM (active)	–
CC1(C)O[C@@H]2O[C@H]([C@H](O)CO/N=C3/[C@H]4O[C@@H]4[C@@H](O)[C@H]4[C@H]3CCn3c(=O)n(-c5ccccc5)c(=O)n34)[C@@H](O)[C@@H]2O1	–	-36.7% [at 11.4 µM] (inactive)
COc1ccc(C(F)(F)F)cc1N/C=C\c1nnnn1-c1ccccc1	1.12 µM (active)	–
O=C1Nc2ccc(F)cc2C12SCCS2	11.2 µM (active)	–
COc1ccc(Oc2c(Cl)cnn(-c3ccccc3)c2=O)cc1	2.24 µM (active)	–
COc1ccc(C(C(=O)NC2CCCC2)N(Cc2ccc(F)cc2)C(=O)c2ccn[nH]2)cc1OC (centres undefined)	10 µM (active)	–
N#CCCn1c(=O)c(-c2ccccc2)nc2cnc(Oc3cccc(Cl)c3)nc21	–	-37.6% (inactive)
Cc1ccc(SCC(=O)Nc2cccc(NC(=O)c3ccco3)c2)cc1	7.08 µM (active)	–
C=CCOC(=O)C1=C(C)NC(SC)=C(C#N)C1c1cccs1 (centres undefined)	0.178 µM (active)	–
CC(=O)OC[C@H]1O[C@@H](O/N=C(\C)CCC(=O)OC[C@@H]2O[C@H](C#Cc3ccccc3)C=C[C@@H]2Oc2ccc(C)cc2)[C@H](OC(C)=O)[C@@H](OC(C)=O)[C@H]1OC(C)=O	–	-18.3% [at 11.4 µM] (inactive)
N#CC(c1ccc(Cl)cc1)c1nc2ccccc2nc1C(F)(F)F (centres undefined)	0.562 µM (active)	–

Reference: PubChem BioAssay AID1851 (National Center for Advancing Translational Sciences (NCATS), 2009)
